The source of these data is paper PMC4336329 (PLoS ONE, 2015).

Hit rate of the full screen: of about 310,000 compounds, about 14,000 (4.5%) showed an effect of 50% or more. Effects have a minus sign here. The entries come from a sample that favours strong results as a whole.
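Note: peak tail current of the secondary pulse compared with the same well before compound.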

For the assay, the target named is human ether-à-go-go-related gene (hERG) potassium channel (human, UniProt Q12809). In words: primary screen, population patch clamp on CHO cells stably expressing hERG; higher = less effect of the substance.
Chain of human ether-à-go-go-related gene (hERG) potassium channel (Q12809 whole entry, looked up): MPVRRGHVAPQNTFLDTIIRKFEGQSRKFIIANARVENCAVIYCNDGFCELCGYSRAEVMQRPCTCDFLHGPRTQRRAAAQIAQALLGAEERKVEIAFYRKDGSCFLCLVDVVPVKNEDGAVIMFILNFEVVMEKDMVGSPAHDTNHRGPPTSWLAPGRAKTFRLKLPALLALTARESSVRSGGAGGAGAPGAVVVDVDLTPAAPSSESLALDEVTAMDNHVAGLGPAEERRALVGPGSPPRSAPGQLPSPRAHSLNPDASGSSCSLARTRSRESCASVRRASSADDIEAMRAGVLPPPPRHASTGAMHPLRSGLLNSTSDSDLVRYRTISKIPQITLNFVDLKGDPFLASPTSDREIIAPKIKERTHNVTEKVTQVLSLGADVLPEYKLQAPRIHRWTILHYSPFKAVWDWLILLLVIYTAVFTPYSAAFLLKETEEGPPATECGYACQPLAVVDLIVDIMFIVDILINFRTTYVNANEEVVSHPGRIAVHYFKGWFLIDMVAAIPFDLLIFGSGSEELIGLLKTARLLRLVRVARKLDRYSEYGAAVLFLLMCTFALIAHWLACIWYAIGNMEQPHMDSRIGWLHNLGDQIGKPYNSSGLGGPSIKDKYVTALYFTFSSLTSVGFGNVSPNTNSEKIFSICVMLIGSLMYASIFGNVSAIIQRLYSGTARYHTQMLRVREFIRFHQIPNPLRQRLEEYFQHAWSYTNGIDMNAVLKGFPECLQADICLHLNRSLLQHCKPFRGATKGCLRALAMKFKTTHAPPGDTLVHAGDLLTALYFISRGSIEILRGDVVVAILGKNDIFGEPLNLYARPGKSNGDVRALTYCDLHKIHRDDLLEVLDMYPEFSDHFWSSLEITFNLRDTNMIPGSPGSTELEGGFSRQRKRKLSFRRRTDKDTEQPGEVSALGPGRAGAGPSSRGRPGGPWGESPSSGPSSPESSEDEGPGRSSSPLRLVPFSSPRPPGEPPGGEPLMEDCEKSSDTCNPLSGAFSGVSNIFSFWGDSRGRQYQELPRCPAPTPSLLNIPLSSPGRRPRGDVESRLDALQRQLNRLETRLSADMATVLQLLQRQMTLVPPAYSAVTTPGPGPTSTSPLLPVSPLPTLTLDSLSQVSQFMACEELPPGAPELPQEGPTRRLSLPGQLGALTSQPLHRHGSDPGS
In the case of `Cc1ccc(-n2c(SCC(=O)NCc3ccco3)nc3c(sc4ccccc43)c2=O)cc1`, the “hERG current change (%, negative = inhibition) at 10uM” value is recorded as 14.8%.
Next, `Cc1ccccc1OCCC(=O)OCC(=O)N1CCN(S(=O)(=O)c2ccc(Cl)cc2)CC1`: -13.1%; `CC1CCCN(C/C=C/c2ccccc2[N+](=O)[O-])C1` (centres unmarked): -23.1%.
Take `CCn1ccnc1CN(C)C(=O)C1CCC(=O)N(Cc2cccc(C(F)(F)F)c2)C1` (centres unmarked): the “hERG current change (%, negative = inhibition) at 10uM” value was determined as -22.8%.
In the case of `CCC1CCCCN1Cc1ccc(CNC(=O)CCc2nnc3ccc(N4CCCCC4)nn23)o1` (centres unmarked) it was 18.2%; in that of `COc1cc(NC(=O)CSCc2ccccc2)c(C(=O)O)cc1OC`, 11.2%; in that of `CC(=O)c1ccc(N2CCN(C(=O)C3CCN(S(=O)(=O)c4ccc5c(c4)CC(C)N5C(=O)C4CC4)CC3)CC2)cc1` (centres unmarked), -8.83%.
Next, `Cc1cc(-c2ccccc2)cc(C)[n+]1Cc1ccccc1.[O-][Cl+3]([O-])([O-])[O-]`: 5.38%; `OCC[C@H]1C[C@@H](O)[C@H](O)[C@]2(OCc3ccccc32)O1`: -0.346%.
Next, `Cc1ccc(-n2c(SCC(=O)Nc3ccc4c(c3)OCO4)nnc2-c2ccccn2)cc1`: 4.28%.
On to `CCOC(=O)C1=C(C)NC(=O)NC1c1cc(Br)c(O)c(OC)c1` (centres unmarked), for which the “hERG current change (%, negative = inhibition) at 10uM” value was determined as -2.71%.
In the case of `c1cnc(N2CCN(c3nc4ccccc4n4cnnc34)CC2)nc1` it was -27.6%.
Turning to `Cc1ccccc1OCC(=O)NN1C(=O)C2C3C=CC(O3)C2C1=O` (centres unmarked), the “hERG current change (%, negative = inhibition) at 10uM” value is 12.3%.
In the case of `O=C(CCC(=O)c1ccc(Cl)s1)Nc1ncccc1O` it was -28.2%; in that of `Cc1cc2nc(-c3ccco3)cc(C(F)(F)F)n2n1`, -5.82%.
Consider `Cc1ccc(Cn2c(SCC(C)C)nc3c2c(=O)[nH]c(=O)n3C)cc1`, for which the “hERG current change (%, negative = inhibition) at 10uM” value stood at 4.21%.
Next, `COc1cccc(CN(CC(=O)NCc2ccco2)C(=O)CNS(=O)(=O)c2ccccc2)c1`: -53.1%.
In the case of `Cc1cc(=O)n2nc(N3CCC(C(=O)NCCc4ccc(Cl)cc4)CC3)sc2n1` it was -54.5%; in that of `Br.CCCCCCCn1c(=N)n(CC(=O)c2ccco2)c2ccccc21`, -70.6%.
Take `CCCCN1CCN=C1Nc1ccccc1`: the “hERG current change (%, negative = inhibition) at 10uM” value is listed as 15.2%.
In the case of `COC(=O)c1ccc(CN2CCC(CO)(Cc3ccc(OC)cc3)CC2)cc1` it was -66.1%.
In the case of `CC[N+](CC)(CCCCS(=O)(=O)[O-])CCNP1(=O)C=C(c2ccccc2)OC(c2ccccc2)=C1`, the “hERG current change (%, negative = inhibition) at 10uM” value amounted to 9.75%.
In the case of `COc1ccccc1N1CC(C(=O)Nc2nnc(SCC(=O)NC(C)C)s2)CC1=O` (centres unmarked) it was 20.1%.
Next, `CCn1c(=O)cc(OCC(=O)NC(C)c2ccc3c(c2)OCCO3)c2ccccc21` (centres unmarked): -4.48%.
As for `COCCCn1c(=O)/c(=C\c2ccccc2OC(F)F)s/c1=C(/C#N)C(=O)NCCOC`, the “hERG current change (%, negative = inhibition) at 10uM” value was determined as -11.5%.
Next, `O=[N+]([O-])c1ccccc1-c1cc(-c2ccccc2)cc(-c2ccccc2)[n+]1Cc1ccccc1Cl.[O-][Cl+3]([O-])([O-])[O-]`: -78.7%.
